Laboratory results taken from the supplement of paper PMC6522484.
± gives the standard deviation of the averaged measurements.

How the values were obtained:
[1] = tested on: DLD1; test: cell viability (CellTiter-Glo) relative to plate median (fraction of plate median); higher = more viable cells; conditions: 5 µM; treatment time 24 h; reporter: 7TFP
How it was run: (§1)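 Colorectal cancer lines with stably integrated lentiviral TCF/Wnt firefly luciferase reporters received library compounds at a final 5 µM, 24 h after seeding into 384-well plates, for a 24 h exposure. Reported figures are plate-median-normalised firefly luciferase or CellTiterGlo luminescence per well. They average two independent replicates.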

[2] = tested on: HCT116; test: as above; conditions: 5 µM; treatment time 24 h; reporter: TCF4/Wnt
How it was run: as §1

[3] = tested on: SW480; test: as above; conditions: 5 µM; treatment time 24 h; reporter: 7TFP
How it was run: as §1

[4] = tested on: DLD1; test: TCF/Wnt firefly luciferase reporter signal relative to plate median (fraction of plate median); higher = higher Wnt reporter signal; conditions: 5 µM; treatment time 24 h; reporter: 7TFP
How it was run: as §1

[5] = tested on: SW480; test: as above; conditions: 5 µM; treatment time 24 h; reporter: 7TFP
How it was run: as §1

SMILES | cell viability [1] | cell viability [2] | cell viability [3] | TCF/Wnt firefly luciferase reporter signal [4] | TCF/Wnt firefly luciferase reporter signal [5]
CC[C@H]1OC(=O)[C@H](C)[C@@H](O[C@H]2C[C@@](C)(OC)[C@@H](O)[C@H](C)O2)[C@H](C)[C@@H](O[C@@H]2O[C@H](C)C[C@H](N(C)C)[C@H]2O)[C@](C)(O)C[C@@H](C)[C@@H]2N[C@@H](COCCOC)O[C@H]([C@H]2C)[C@]1(C)O | 1.02 ± 0.049 | 0.991 ± 0.027 | 0.931 ± 0.0028 | 0.975 ± 0.05 | 0.998 ± 0.045
O=c1cc(-c2cc(O)c(O)c(O)c2)oc2cc(O)cc(O)c12 | 1.02 ± 0.014 | 1.06 ± 0.057 | 0.943 ± 0.031 | 1 ± 0.057 | 0.952 ± 0.059
CN1Cc2c(N)cccc2C(c2ccccc2)C1 (stereo not given) | 1.05 ± 0.014 | 1.15 ± 0.021 | 1.03 ± 0.05 | 1.02 ± 0.14 | 1.04 ± 0.014
COc1ccc2c(c1)OC/C(=C/c1ccc(O)c(O)c1)C2=O | 0.99 ± 0.043 | 1.01 ± 0.021 | 0.986 ± 0.035 | 0.944 ± 0.033 | 1.09 ± 0.078
O=C1CN2Cc3c(ccc(Cl)c3Cl)N=C2N1 | 1.05 ± 0.081 | 1.04 | 1 ± 0.011 | 1.19 ± 0.092 | 0.98 ± 0.13
CC(C)=CCC1=C(O)C(=O)c2ccccc2C1=O | 1.055 ± 0.0071 | 1.07 ± 0.064 | 1.02 ± 0.028 | 1.15 ± 0.092 | 1.04 ± 0.064
COc1ccc(-c2cc(=O)c3ccccc3o2)cc1 | 1 ± 0.066 | 0.983 ± 0.11 | 1.03 | 1.28 ± 0.12 | 1.13 ± 0.18
CN[C@H](CC(C)C)C(=O)N[C@H]1C(=O)N[C@@H](CC(N)=O)C(=O)N[C@H]2C(=O)N[C@H]3C(=O)N[C@H](C(=O)N[C@H](C(=O)O)c4cc(O)cc(O)c4-c4cc3ccc4O)[C@H](O)c3ccc(c(Cl)c3)Oc3cc2cc(c3O[C@@H]2O[C@H](CO)[C@@H](O)[C@H](O)[C@H]2O[C@H]2C[C@](C)(N)[C@H](O)[C@H](C)O2)Oc2ccc(cc2Cl)[C@H]1O | 1.08 ± 0.11 | 1.01 ± 0.014 | 0.979 ± 0.012 | 1.09 ± 0.057 | 1.02 ± 0.035
CN1CCCC(n2nc(Cc3ccc(Cl)cc3)c3ccccc3c2=O)CC1 (stereo not given) | 1.01 ± 0.021 | 1.015 ± 0.0071 | 1.045 ± 0.0071 | 1.17 ± 0.17 | 1.06 ± 0.057
CC(C)(S)[C@@H](N)C(=O)O | 0.991 ± 0.027 | 0.956 ± 0.13 | 0.9765 ± 0.0092 | 1.09 ± 0.014 | 1.16 ± 0.11
CO[C@H]1C=C[C@@]23c4cc5c(cc4CN(C[C@@H]2O)[C@H]3C1)OCO5 | 0.864 ± 0.075 | 0.847 ± 0.069 | 0.862 ± 0.035 | 0.857 ± 0.057 | 0.901 ± 0.18
Oc1ccc2c(c1)OC[C@]1(O)Cc3cc(O)c(O)cc3[C@H]21 | 1.01 ± 0.044 | 0.929 ± 0.085 | 0.936 ± 0.0014 | 1.15 ± 0.11 | 0.909 ± 0.024
C/C=C/c1ccc(OC)cc1 | 1.07 ± 0.021 | 0.987 ± 0.047 | 1.03 ± 0.062 | 0.925 ± 0.12 | 0.943 ± 0.0014
CN1CCc2c(c3ccccc3n2Cc2ccccc2)C1 | 1.01 ± 0.051 | 1.01 ± 0.029 | 1.04 ± 0.035 | 1.05 ± 0.1 | 0.961 ± 0.14
CC(=O)OCC(=O)[C@@]1(O)CC[C@H]2[C@@H]3C[C@H](C)C4=CC(=O)C=C[C@]4(C)[C@H]3[C@@H](O)C[C@@]21C [6alpha-METHYLPREDNISOLONE ACETATE] | 1.03 ± 0.05 | 0.957 ± 0.22 | 0.994 ± 0.037 | 0.904 ± 0.15 | 0.937 ± 0.073
C[C@@H]1CC[C@]2(C(=O)O[C@@H]3O[C@H](CO)[C@@H](O)[C@H](O)[C@H]3O)CC[C@]3(C)C(=CC[C@@H]4[C@@]5(C)C[C@@H](O)[C@H](O)[C@@](C)(CO)[C@@H]5CC[C@]43C)[C@@H]2[C@]1(C)O [Nigaichigoside F1] | 1.17 ± 0.11 | 1.02 ± 0.072 | 1.05 ± 0.042 | 1.08 ± 0.028 | 1.06 ± 0.24
COc1ccc(-c2oc3cc(O[C@@H]4O[C@H](CO)[C@@H](O)[C@H](O)[C@H]4O)c(OC)c(O)c3c(=O)c2OC)cc1O | 1.05 ± 0.057 | 1.19 ± 0.17 | 1 | 1.05 ± 0.035 | 1.02 ± 0.11
CC(C)NCC(O)COc1cccc2ccccc12 (stereo not given) | 0.927 ± 0.16 | 0.997 ± 0.047 | 1.03 ± 0.044 | 1.01 ± 0.044 | 0.9935 ± 0.0092
O=C1CC[C@]23/C=C/C(=O)NCCCCNCCCNC(=O)/C=C/c4ccc(c2c4)O[C@@H]3C1 | 1.03 ± 0.014 | 1.06 ± 0.057 | 1.01 ± 0.024 | 1.01 ± 0.056 | 1.04 ± 0.042
COc1ccc2cc([C@H](C)CO)ccc2c1 | 0.939 ± 0.0028 | 0.862 ± 0.17 | 0.9375 ± 0.0021 | 1.11 ± 0.035 | 1.04 ± 0.05
CCCc1nn(C)c2c(=O)[nH]c(-c3cc(S(=O)(=O)N4CCN(C)CC4)ccc3OCC)nc12 | 1 ± 0.067 | 0.981 ± 0.21 | 0.978 ± 0.013 | 1.02 ± 0.042 | 1.09 ± 0.028
CCN(CCCc1ccccc1)CCCc1ccccc1 | 1 ± 0.22 | 1.06 ± 0.021 | 1.08 ± 0.035 | 1 ± 0.036 | 0.916 ± 0.055
COc1cc2c(cc1OC)Cc1cc(OC)c(OC)cc1Cc1cc(OC)c(OC)cc1C2 | 1.02 ± 0.055 | 0.97 ± 0.16 | 1.02 ± 0.033 | 1.1 ± 0.15 | 0.865 ± 0.045
C[C@]12C=CC(=O)C=C1CC[C@@H]1[C@@H]2C(=O)C[C@@]2(C)[C@H]1CC[C@]2(O)C(=O)CO | 1 ± 0.085 | 1.125 ± 0.0071 | 1.07 ± 0.057 | 1.035 ± 0.0071 | 0.91 ± 0.17
CC[C@H](/C=C/[C@@H](C)[C@H]1CC[C@H]2[C@@H]3CCC4=CC(=O)CC[C@]4(C)[C@H]3CC[C@]12C)C(C)C | 0.999 ± 0.087 | 0.976 ± 0.18 | 1.02 ± 0.041 | 1.05 | 1.06 ± 0.028
CC(=O)Oc1cc(-c2coc3cc(OC(C)=O)c(OC(C)=O)c(OC(C)=O)c3c2=O)cc(OC(C)=O)c1OC(C)=O | 1 ± 0.015 | 1.09 ± 0.2 | 0.998 ± 0.018 | 1.09 ± 0.17 | 0.95 ± 0.1
CC(=O)Oc1ccc2c(c1OC(C)=O)OCC1(O)Cc3c(cc(OC(C)=O)c(OC(C)=O)c3OC(C)=O)C21 (stereo not given) | 0.96 ± 0.017 | 1.02 ± 0.074 | 0.959 ± 0.059 | 0.939 ± 0.05 | 0.9105 ± 0.0064
CS(=O)(=O)OCCCCOS(C)(=O)=O | 1.12 ± 0.2 | 1.06 ± 0.028 | 1.06 ± 0.05 | 0.9365 ± 0.005 | 0.984 ± 0.037
Nc1ncnc2c1ncn2[C@H]1C[C@H](O)[C@@H](CO)O1 | 1.07 ± 0.064 | 1.06 ± 0.021 | 1.01 ± 0.044 | 1.05 ± 0.014 | 1.09 ± 0.064
